Laboratory results from PubChem BioAssay (NCI).
About 79,000 compounds went through this panel and 15% of them were active in at least one assay; those are over-represented in the sample as a whole. Values without a mark were called inactive. Calls of active or inactive are those of the source. Rule as the data show it: active = growth inhibition above about 70%; inactive = the rest. Where a SMILES comes first, the peptide text is derived from it. [ ]: non-standard residue; d: D form. ξ: configuration not given here. ξPhe(4-N(CH2CH2Cl)2) = NC(Cc1ccc(N(CCCl)CCCl)cc1)C(=O)O

Assay: NCI Yeast Anticancer Drug Screen. Data for the bub3 strain (AID 167)
Settings: S. cerevisiae bub3 mutant strain, at 50.0 µM, hits give high values
Summary of the method: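 Screening used yeast with an engineered genetic alteration affecting cell cycle control. Compound-exposed cultures were compared with vehicle cultures, and reduced growth was taken as inhibition.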

| Compound | growth inhibition |
| --- | --- |
| CCCCCCCCCCCCN(C)C | 29.1% |
| Nc1nc(N)c(N=Nc2ccc([As](=O)(O)O)c(O)c2)c(N)n1 | -43% |
| O=C(O)CCCC(=O)CCCC(=O)O.[Pb] | 2.05% |
| C=Cn1nnc(N)n1 | 17.1% |
| CN(C)NP(=O)(c1ccccc1)c1ccccc1 | 7.75% |
| CCCC(=O)[O-].N.N.N.N.N.[Co+3].[O-][Cl+3]([O-])([O-])[O-] | 1.7% |
| CC(=O)Nc1cc([As](=O)(O)O)ccc1O | 9.85% |
| CC(C)CNC12CN3CN(CN(C3)C1)C2 | -4.85% |
| Oc1ccccc1C=NCCN=Cc1ccccc1O | -9.2% |
| CN1CCCC(O)(C(=O)c2ccccc2)C1 (stereo not given) | -9.35% |
| COC(C)C(O)(C(=O)OCC1=CCN2CCC(O)C12)C(C)(C)O (stereo not given) | 10.1% |
| O=C/C=C/c1ccco1 | -8.45% |
| O=C(Nc1cccc(S(=O)(=O)F)c1)/C(=C/c1ccc([N+](=O)[O-])cc1)c1ccccc1 | 81.2% (active) |
| O=C1NC(=S)NC(=O)C1=Cc1ccccc1O | -1.45% |
| [Fe+2].[c-]1[c-][c-][cH-][c-]1.[c-]1[c-][c-][cH-][c-]1.c1cc[c]([Pb]([c]2ccccc2)[c]2ccccc2)cc1 | 78.3% (active) |
| CN(C)P(=O)(N(C)C)N(C)C (tested in a mixture with another compound) | -31.6% |
| CC(C)=CCC1=C(OOC2=C(CC=C(C)C)C(=O)c3ccccc3C2=O)C(=O)c2ccccc2C1=O | 5.05% |
| Cc1cc(C)c(O)c(CN2CCCCC2)c1 | 19.6% |
| O=[N+]([O-])c1ccc(O)c(C=NCCN=Cc2cc([N+](=O)[O-])ccc2O)c1.[Ni+2] | -3.8% |
| [CH-]=C([CH2-])C.[Ni][Br].c1ccc([PH+](c2ccccc2)c2ccccc2)cc1 | -4.6% |

| Compound | growth inhibition |
| --- | --- |
| NCc1c[nH]c2ccccc12 | -16.5% |
| CN1CCCC1c1ccc[n+](C)c1 (stereo not given) | 2.1% |
| CC(O)CN(CCN(CC(C)O)CC(C)O)CC(C)O.[Cl-].[Zn+2] (stereo not given) | 8.8% |
| CCOC(=O)C(Cc1ccc(N(CCCl)CCCl)cc1)NC(=O)C(Cc1ccccc1)NC(=O)C(NC(=O)CNC(=O)C1CCCN1)C(C)C (stereo not given) (H-PGVF[ξPhe(4-N(CH2CH2Cl)2)]-OEt; configuration not given here) | 6.1% |
| CC12CCC3C(CCC4CC(Cl)CCC43C)C1CCC2=O (stereo not given) | -6.1% |
| ClC12OOC(c3ccccc3)(O1)C(c1ccccc1)c1ccccc12 (stereo not given) | 10.8% |
| [CH3][Sn]([CH3])([n]1cnc(N)nc1=O)[n]1cnc(N)nc1=O | -2.55% |
| CC(Cl)CN(CC(C)Cl)c1ccc2c(c1)Cc1ccccc1-2 (stereo not given) | 23.1% |
| N#CCCc1ccccc1 | -1.1% |
| C#CCn1c(I)cc2c(c1=O)COC(=O)[C@]2(O)CC | 6.35% |
| c1ccc([Se+](c2ccccc2)c2ccccc2)cc1 | -1.55% |
| COc1ccc2c(c[n+](C)c3c4cc5c(cc4ccc23)OCO5)c1OC | -6.5% |
| CC1CCCCN1 (stereo not given) | 13.5% |
| CCN(CC)CCn1c(=O)n(C)c2ccccc21 | -1.65% |
| c1ccc2c3c(ccc2c1)NC1CCCN1C3 (stereo not given) | -8.6% |
| CC(C)C1(Cc2ccccc2)C(=O)NC(=S)NC1=O | -14.2% |
| CS(=N)(=O)CCC(N)P(=O)(O)O (stereo not given) | -50.5% |
| O=C1c2ccccc2C2(O)C3C=CCCN3CN12 (stereo not given) | -4.05% |
| CN1C(=O)N(C)C(O)C(Cl)(Cl)C1=O (stereo not given) | 26.1% |
| O=Cc1ccccc1O.O=Cc1ccccc1O.[Cu] | 70.2% (active) |

Assay: NCI Yeast Anticancer Drug Screen. Data for the mlh1 rad18 strain (AID 175)
Settings: S. cerevisiae mlh1 rad18 strain growth inhibition; at 50.0 µM; hits give high values
Summary of the method: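 Compound-treated yeast growth, normalised to vehicle controls. Strain bears defined DNA repair mutations.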

| Compound | growth inhibition |
| --- | --- |
| CCCCCCCCCCCCN(C)C | 37.9% |
| Nc1nc(N)c(N=Nc2ccc([As](=O)(O)O)c(O)c2)c(N)n1 | -18.1% |
| O=C(O)CCCC(=O)CCCC(=O)O.[Pb] | -4.1% |
| C=Cn1nnc(N)n1 | 9.05% |
| CN(C)NP(=O)(c1ccccc1)c1ccccc1 | -2.9% |
| CCCC(=O)[O-].N.N.N.N.N.[Co+3].[O-][Cl+3]([O-])([O-])[O-] | -21.9% |
| CC(=O)Nc1cc([As](=O)(O)O)ccc1O | 33.8% |
| CC(C)CNC12CN3CN(CN(C3)C1)C2 | -23.7% |
| Oc1ccccc1C=NCCN=Cc1ccccc1O | 31.8% |
| CN1CCCC(O)(C(=O)c2ccccc2)C1 (stereo not given) | 12.9% |
| COC(C)C(O)(C(=O)OCC1=CCN2CCC(O)C12)C(C)(C)O (stereo not given) | -52.4% |
| O=C/C=C/c1ccco1 | 31.8% |
| O=C(Nc1cccc(S(=O)(=O)F)c1)/C(=C/c1ccc([N+](=O)[O-])cc1)c1ccccc1 | 88.2% (active) |
| O=C1NC(=S)NC(=O)C1=Cc1ccccc1O | -31.2% |
| [Fe+2].[c-]1[c-][c-][cH-][c-]1.[c-]1[c-][c-][cH-][c-]1.c1cc[c]([Pb]([c]2ccccc2)[c]2ccccc2)cc1 | 87.8% (active) |
| CN(C)P(=O)(N(C)C)N(C)C (tested in a mixture with another compound) | -14.3% |
| CC(C)=CCC1=C(OOC2=C(CC=C(C)C)C(=O)c3ccccc3C2=O)C(=O)c2ccccc2C1=O | 5.7% |
| Cc1cc(C)c(O)c(CN2CCCCC2)c1 | 14.5% |
| O=[N+]([O-])c1ccc(O)c(C=NCCN=Cc2cc([N+](=O)[O-])ccc2O)c1.[Ni+2] | -22.4% |
| [CH-]=C([CH2-])C.[Ni][Br].c1ccc([PH+](c2ccccc2)c2ccccc2)cc1 | -1.75% |

| Compound | growth inhibition |
| --- | --- |
| NCc1c[nH]c2ccccc12 | -9.7% |
| CN1CCCC1c1ccc[n+](C)c1 (stereo not given) | 3.35% |
| CC(O)CN(CCN(CC(C)O)CC(C)O)CC(C)O.[Cl-].[Zn+2] (stereo not given) | 6.1% |
| CCOC(=O)C(Cc1ccc(N(CCCl)CCCl)cc1)NC(=O)C(Cc1ccccc1)NC(=O)C(NC(=O)CNC(=O)C1CCCN1)C(C)C (stereo not given) (H-PGVF[ξPhe(4-N(CH2CH2Cl)2)]-OEt; configuration not given here) | 29.6% |
| CC12CCC3C(CCC4CC(Cl)CCC43C)C1CCC2=O (stereo not given) | -5.05% |
| ClC12OOC(c3ccccc3)(O1)C(c1ccccc1)c1ccccc12 (stereo not given) | 44.5% |
| [CH3][Sn]([CH3])([n]1cnc(N)nc1=O)[n]1cnc(N)nc1=O | -60.4% |
| CC(Cl)CN(CC(C)Cl)c1ccc2c(c1)Cc1ccccc1-2 (stereo not given) | 9% |
| N#CCCc1ccccc1 | 0.65% |
| C#CCn1c(I)cc2c(c1=O)COC(=O)[C@]2(O)CC | -31.8% |
| c1ccc([Se+](c2ccccc2)c2ccccc2)cc1 | 17.9% |
| COc1ccc2c(c[n+](C)c3c4cc5c(cc4ccc23)OCO5)c1OC | 0.6% |
| CC1CCCCN1 (stereo not given) | 2.85% |
| CCN(CC)CCn1c(=O)n(C)c2ccccc21 | 20.9% |
| c1ccc2c3c(ccc2c1)NC1CCCN1C3 (stereo not given) | 12.2% |
| CC(C)C1(Cc2ccccc2)C(=O)NC(=S)NC1=O | -2.7% |
| CS(=N)(=O)CCC(N)P(=O)(O)O (stereo not given) | -27.9% |
| O=C1c2ccccc2C2(O)C3C=CCCN3CN12 (stereo not given) | -6.75% |
| CN1C(=O)N(C)C(O)C(Cl)(Cl)C1=O (stereo not given) | 11.6% |
| O=Cc1ccccc1O.O=Cc1ccccc1O.[Cu] | 92.6% (active) |
